Measured values published in PubChem BioAssay (NCI).
Compounds without any hit were thinned out: in the full panel of roughly 83,000, 20% have a hit.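 Compound tested at a single concentration for 48 hours in 96-well plates; a percent growth value below 10 was scored as active.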 Unmarked numbers belong to inactive results. Calls of active or inactive are those of the source.

Legend:
Assay in all cases: NCI-60 one-dose screen, 48 h (100 = growth as untreated, 0 = no growth, -100 = all killed)
Conditions in all cases: 10 µM
NCI-H23 lung = tested on: NCI-H23 lung
NCI-H226 lung = tested on: NCI-H226 lung
NCI-H322M lung = tested on: NCI-H322M lung
NCI-H522 lung = tested on: NCI-H522 lung
786-0 renal = tested on: 786-0 renal
COLO 205 colon = tested on: COLO 205 colon
DU-145 prostate = tested on: DU-145 prostate
K-562 leukemia = tested on: K-562 leukemia
MALME-3M melanoma = tested on: MALME-3M melanoma
MDA-MB-231 breast = tested on: MDA-MB-231 breast
RXF 393 renal = tested on: RXF 393 renal
SF-268 CNS = tested on: SF-268 CNS
SF-295 CNS = tested on: SF-295 CNS
SF-539 CNS = tested on: SF-539 CNS
UACC-257 melanoma = tested on: UACC-257 melanoma
M14 melanoma = tested on: M14 melanoma
A549/ATCC NSCLC = tested on: A549/ATCC NSCLC
NCI-H460 lung = tested on: NCI-H460 lung
HOP-92 NSCLC = tested on: HOP-92 NSCLC

| SMILES | growth (NCI-H23 lung) | growth (NCI-H226 lung) [%] | growth (NCI-H322M lung) | growth (NCI-H522 lung) | growth (786-0 renal) | growth (COLO 205 colon) | growth (DU-145 prostate) | growth (K-562 leukemia) | growth (MALME-3M melanoma) | growth (MDA-MB-231 breast) | growth (RXF 393 renal) | growth (SF-268 CNS) | growth (SF-295 CNS) | growth (SF-539 CNS) | growth (UACC-257 melanoma) | growth (M14 melanoma) | growth (A549/ATCC NSCLC) [%] | growth (NCI-H460 lung) | growth (HOP-92 NSCLC) |
| --- | --- | --- | --- | --- | --- | --- | --- | --- | --- | --- | --- | --- | --- | --- | --- | --- | --- | --- | --- |
| CCC(c1ccc(OC)cc1)C(CC)c1ccc(O)c(CN2CCN(C)CC2)c1 (configuration not stated) | 57.8% | 88.9 | 76.1% | 61.9% | 57.6% | -83.5% (active) | 92.4% | 9.45% (active) | 6.2% (active) | 56.3% | 39.3% | 80.6% | 28.9% | 67.4% | -5.73% (active) | -19.5% (active) | – | – | – |
| CCCC1(CN2c3ccccc3Sc3ccc(Cl)cc32)CCN(CC)C1 (configuration not stated) | 5.21% (active) | 32.4 | 25.5% | -75.2% (active) | -95.7% (active) | -80.8% (active) | -32.3% (active) | -61.9% (active) | -61.5% (active) | -28.4% (active) | -33.7% (active) | 25.9% | -89.4% (active) | -7.27% (active) | 4.91% (active) | -93.2% (active) | 18.6 | – | – |
| COc1cc(-c2ccc[nH]2)[nH]c1/C=C1\N=C(C)C(C(=O)NC(C)C)=C1C | 40.5% | 42.7 | 39.2% | 13.4% | 8.09% (active) | 26.9% | 21.2% | 1.73% (active) | – | -9.67% (active) | 47.6% | 44.4% | 40.2% | 18.9% | 23.3% | -1.65% (active) | 14.7 | 9.93% (active) | – |
| CC(=O)/C(=C/c1ccc(Br)cc1)C(=O)c1ccccc1 | 99.5% | 87.8 | 115% | 85.2% | 84.5% | 111% | 81.6% | 30.7% | – | 77.4% | – | 67.4% | 88.9% | 96.7% | 78.3% | 69.9% | 94 | 103% | – |
| O=C(N/N=C/c1cc([N+](=O)[O-])ccc1O)c1cccc2ccccc12 | 45.3% | 42.6 | 45.4% | 21.9% | 36.5% | 48.9% | 45.2% | 30.3% | 53.7% | 40.9% | 46.5% | 39.8% | 26.4% | 22.9% | 23.5% | 34.5% | 54.8 | 20.7% | – |
| NC(N)=N/N=C(\N=Nc1ccccc1)c1ccc(Cl)cc1 | 78.9% | 82.3 | 64.8% | 29.9% | 46.7% | – | 47.3% | 1.17% (active) | 85.6% | -12.5% (active) | 41.5% | 34.2% | -5.99% (active) | 19.7% | 70.9% | 10.2% | 52.7 | 40% | – |
| C[C@]12CC[C@@H]3c4ccc(OS(=O)(=O)O)cc4CC[C@H]3[C@@H]1CC[C@@H]2NS(=O)(=O)c1ccc(-c2ccccc2)cc1 | 61.5% | 68.4 | 86.9% | 44.4% | 69.6% | 47.4% | 75.3% | 26.8% | 60.8% | 84.3% | 53.1% | 69.8% | – | 90.1% | 77.2% | 62.8% | – | 43.3% | – |
| Cc1ccc(-c2c3c(N)nc(-c4cccnc4)nc3nc3c2c(C)nn3-c2ccccc2)cc1 | 97.9% | 52.2 | 76.8% | – | 80.9% | – | 98.1% | 86.7% | 91.9% | 75.9% | 79% | 80.7% | 96.1% | 45.8% | – | 97.3% | 68.4 | 85% | 46.5% |
| O=C1/C(=C/c2cccc(F)c2)Cc2ccccc21 | 101% | 105 | 94.4% | – | 98.1% | 124% | 113% | 106% | 106% | 112% | 99.4% | 112% | 77.9% | 110% | – | 98.8% | 87.7 | 107% | 73.5% |
| COc1cc(C2CC(c3cc(Cl)c(C)cc3O)=NN2c2ccc(S(N)(=O)=O)cc2)cc(OC)c1OC (configuration not stated) | 3.07% (active) | 23.5 | 41.3% | 8.94% (active) | – | -100% (active) | 35.9% | – | 31.9% | -8.53% (active) | -2.73% (active) | 24.6% | 22% | 2.6% (active) | 44.7% | -26.5% (active) | 24.2 | -67.7% (active) | – |
| CCCCC/C=C/C/C=C/CCCCCCCC1=NC(C)(C)CN1C(C)C | 20.7% | 86.5 | 108% | – | 62.4% | -87.2% (active) | 63.1% | -30.9% (active) | 56.3% | 36.6% | 25.1% | 55.6% | 31.2% | 65.7% | 25.7% | 28.5% | – | -32.3% (active) | – |
| CC(C)(C)c1ccc(S(=O)(=O)N[C@H]2CC[C@H]3[C@@H]4CCc5cc(OS(=O)(=O)O)ccc5[C@H]4CC[C@]23C)cc1 | 56.8% | 52.4 | 61% | – | 50% | 13.8% | 63.3% | 22% | 41.8% | 26.4% | 9.08% (active) | 51.2% | 44.7% | 82.4% | 68.2% | 54.2% | 31.6 | 26.2% | – |
| CN(C)c1ccc(/C=N/NC(=O)c2cccc3ccccc23)c(Cl)c1 | 1.31% (active) | 61.2 | 57.6% | 22.6% | 56.1% | 19.7% | 17.1% | 11.6% | 53.4% | 67.7% | 7.47% (active) | 59% | 19.1% | 19.9% | 35.8% | 27.6% | 26.8 | 19.2% | – |
| CCOc1ccccc1/C=N\N=C\c1ccccc1O | 87.7% | 104 | 93.8% | 99.8% | 106% | 108% | 98.8% | 75.5% | 96.5% | 78.7% | 121% | 94.7% | 105% | 107% | 107% | 97.3% | 108 | 107% | – |
| COc1ccc(Cl)cc1Nc1nc(C(F)(F)F)ccc1C(=O)N/N=C/c1cc(OC)c(OC)c(OC)c1 | 54.9% | 30.7 | 8.92% (active) | – | – | 12.8% | 38.4% | 24.1% | -6.88% (active) | -5.79% (active) | -10.2% (active) | 8.43% (active) | 19.8% | 17.1% | 54.8% | – | 59.4 | 21.4% | -12% (active) |
| CCN(CC)CCCC(Nc1c2ccc(Cl)cc2nc2ccc(OC)cc12)c1ccc(F)cc1 (configuration not stated) | 86.9% | 94.1 | 14.7% | -24.3% (active) | -70.8% (active) | – | 32.6% | -42.8% (active) | -75.4% (active) | -15.2% (active) | -71.1% (active) | 67.8% | 91.5% | -82.3% (active) | -55.3% (active) | -79.2% (active) | 18.4 | -17.8% (active) | – |
| C=C1CCC2(C#N)[C@H]3[C@H](CC[C@@H]2C)[C@@H](C)C[C@@H](CC(C)(C)NC(=O)CN2CCC2=O)[C@H]13 (some centres not stated) | 60.3% | 60.6 | 96.1% | 46.6% | – | 54% | 89.5% | – | 83.2% | 47.6% | 55.5% | 63.3% | 60.5% | 47% | 80.8% | 54.9% | 67.3 | 52.1% | – |
| CC(=O)OC1C=CC(OC(C)=O)O1 (configuration not stated) | 89.4% | 80 | 101% | 79.2% | 94.6% | 97.1% | 101% | 91.1% | 89.7% | 97.7% | 112% | 97.4% | 93.5% | 112% | 94% | 89.5% | 103 | 96.5% | – |
